# Screens (PubChem)
# DUX4 inh – blocks DUX4-driven transcriptional activation; 293T-iDUX4 ZSCAN4-Gaussia luciferase reporter, 24 h; active compounds read low; activity change, negative = inhibition, % (no concentration beside the values); 37,000 tested, 0.8% active; AID 1224904;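 active = mean inhibition of at least 10% in the main channel, exceeding the control channel by a set limit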;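 note: 0% = median of neutral control wells and -100% = median of positive control wells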
# The depositor's hits bear a star; ! = a repeat was not active. Only a selection was taken, and hits are over-represented in it overall.
SMILES,DUX4 inh
COc1ccc2c3c(n(C)c2c1)[C@@H](CO)N(S(C)(=O)=O)CC31CCN(CC2CCCCC2)CC1,-21*
C[C@@H]1CCCCO[C@H](CN(C)C(=O)Nc2ccc(F)cc2)[C@@H](C)CN([C@@H](C)CO)C(=O)c2cc(NC(=O)NC3CCCCC3)ccc2O1,2
COc1cccc(-c2ccc(C3[C@H]4CNC[C@@H]3N4S(=O)(=O)c3cn(C)cn3)cc2)c1 (stereo not given in full),14
C[C@H](CO)N1C[C@H](C)[C@H](CN(C)Cc2cccc3c2OCCCO3)OCc2ccccc2-c2ccccc2C1=O,-1
CC=Cc1ccc2n(c1=O)C[C@@H]1[C@@H](CO)[C@H](C(=O)NCC(F)(F)F)N(CC3CC3)[C@H]21 (mixture of isomers),-3
CCN1[C@@H]2Cn3c(ccc(-c4cccnc4)c3=O)[C@H]1[C@@H](C(=O)NCc1ccccc1)[C@@H]2CO,0
COc1ccccc1CNC(=O)C[C@H]1C[C@H]2c3cc(NC(=O)Cc4ccncc4)ccc3O[C@H]2[C@H](CO)O1,-34*
OC[C@@H]1[C@H](c2ccc(C#Cc3ccccc3F)cc2)[C@H]2CN(CC3CCOCC3)CCCCN12,-21*
COCCNC(=O)C[C@H]1CC[C@H]2[C@@H](COc3ccc(NC(=O)Cc4ccccc4)cc3C(=O)N2C)O1,2
COc1ccc2c3c([nH]c2c1)[C@H](CO)N(Cc1cccc(Cl)c1)CC31CN(C)C1,-7
C[C@H](CO)N1C[C@H](C)[C@H](CN(C)Cc2cccc(O)c2)OCc2ccccc2-c2c(n(C)c3ccccc23)C1=O,-29*
O=C(C[C@@H]1C[C@H]2c3cc(NC(=O)Cc4ccncc4)ccc3O[C@H]2[C@@H](CO)O1)NCc1ccc(-c2ccccc2)cc1,-31*
CO[C@@H]1CN(C)C(=O)c2ccc(NS(=O)(=O)CC(F)(F)F)cc2OC[C@@H](C)N(C(=O)NC(C)C)C[C@@H]1C,6
C[C@@H]1CN([C@H](C)CO)C(=O)c2c(c3ccccc3n2C)-c2ccccc2CO[C@H]1CN(C)S(=O)(=O)c1cccc(C#N)c1,13
O=S(=O)(c1ccccc1)N1CCCCN2[C@H](CO)[C@H](c3ccc(C#Cc4cccnc4)cc3)[C@@H]2C1,-56*
N#Cc1ccc(-c2ccc(C3[C@H]4CNC[C@@H]3N4C(=O)Nc3ccc(Cl)cc3)cc2)cc1 (stereo not given in full),5
OC[C@@H]1[C@@H](c2ccc(C#CC3(O)CCCC3)cc2)[C@H]2CN(Cc3ccccc3F)CCCCN12,7
C[C@H]1CN([C@@H](C)CO)C(=O)c2c(c3ccccc3n2C)-c2ccccc2CO[C@@H]1CN(C)S(=O)(=O)c1ccc([N+](=O)[O-])cc1,-5
C/C=C/c1ccc([C@H]2[C@@H](CO)N3CCCCN(C(=O)Nc4ccc(F)cc4)C[C@@H]23)cc1,15
O=C(C1CCCC1)N1CC2(C1)[C@@H](c1ccccc1)[C@H](CO)N2Cc1ccccc1F,-7
COc1ccc2c3c([nH]c2c1)[C@H](CO)N(Cc1nccs1)CC31CN(Cc2cccnc2)C1,10
COCC(=O)N1C[C@H]2[C@@H](c3ccccc31)[C@@H](CO)N2C(=O)C1CCOCC1,3
CC(C)(C)[S@@](=O)N1Cc2cc(C(=O)NCCc3ccncc3)nc(-c3cccc(-c4ccccc4)c3)c2[C@H]1CCO,4
Cc1ccccc1-c1ccc([C@H]2[C@H](CO)N3CCCCN(S(C)(=O)=O)C[C@@H]23)cc1,17
COCC(=O)N(C)C[C@H]1Oc2cc(C#CC(C)(C)O)ccc2S(=O)(=O)N([C@H](C)CO)C[C@H]1C,-2
SMILES,DUX4 inh
CCC(=O)Nc1ccc2c(c1)C(=O)N(C)C[C@@H](OC)[C@H](C)CN(Cc1nccs1)[C@@H](C)CO2,0
C[C@H]1CN([C@@H](C)CO)C(=O)c2c(c3ccccc3n2C)-c2ccccc2CO[C@@H]1CN(C)Cc1cccc(O)c1,-45*
O=C(C[C@H]1CC[C@H]2[C@@H](COC[C@@H](O)CN2C(=O)c2ccc(F)cc2)O1)NCCCN1CCOCC1,12
CO[C@H]1CN(C)C(=O)c2cc(C#N)ccc2OC[C@@H]2O[C@H](CC[C@H]2OC)CCN(C)C(=O)[C@H]1C,4
O=C(NC1CCCC1)N1CCCCN2[C@H](C1)[C@H](c1ccc(-c3ccccc3)cc1)[C@@H]2CO,1
COCC(=O)N1CC2(C1)[C@@H](c1ccccc1)[C@H](CO)N2C(=O)c1ccncc1,10
COc1ccc2c3c(n(C)c2c1)[C@@H](CO)N(S(C)(=O)=O)CC31CCN(C(=O)C2CCCC2)CC1,15
O=C(C[C@H]1C[C@H]2c3cc(NC(=O)c4cccnc4)ccc3O[C@H]2[C@H](CO)O1)NCc1ccccn1,7
COCC#Cc1ccc([C@@H]2[C@H](CO)N3CCCCN(S(=O)(=O)c4ccc(OC)cc4)C[C@@H]23)cc1,6
O=C(Cc1ccncc1)N1C[C@@H]2N[C@H](C1)C2c1ccc(-c2ccccc2)cc1 (stereo not given in full),-3
O=C(C[C@H]1C[C@H]2c3cc(NC(=O)Cc4ccncc4)ccc3O[C@H]2[C@H](CO)O1)NCc1cccc(F)c1,-30*
CC(C)CC#Cc1ccc([C@@H]2[C@@H](CO)N3C(=O)CN(C(=O)Cc4cccnc4)C[C@@H]23)cc1,-5
COc1ccc2c3c([nH]c2c1)[C@H](CO)NCC31CN(C(=O)c2ccccc2)C1,11
O=C(c1cccnc1)N1CC2(C1)[C@H](c1ccccc1)[C@@H](CO)N2C(=O)c1cccnc1,9
C[C@@H]1CN([C@H](C)CO)C(=O)c2ccccc2-c2ccccc2CO[C@H]1CN(C)C(=O)c1ccc(F)cc1,15
COc1ccc2c3c([nH]c2c1)[C@H](CO)N(Cc1ccc(F)cc1)CC31CN(C(=O)NC(C)C)C1,7
Cc1ccccc1-c1ccc([C@@H]2[C@@H](CO)N3CCCCN(C(=O)Nc4cccc(F)c4)C[C@@H]23)cc1,-27*
CO[C@@H]1CN(C)C(=O)c2ccc(NC(=O)Cc3ccccc3)cc2OC[C@H](C)N(CC2CC2)C[C@H]1C,-1
COc1ccc2c3c(n(C)c2c1)[C@H](CO)N(CC1CC1)CC31CN(C(=O)Nc2ccc(F)cc2F)C1,-5
COc1cccc(CN2CC3(CCN(C(C)=O)CC3)c3c(n(C)c4cc(OC)ccc34)[C@@H]2CO)c1,4
O=C(c1cccc(F)c1)N1CC2(C1)[C@@H](c1ccccc1)[C@@H](CO)N2C(=O)C1CCCC1,-8
O=C(Cc1ccccn1)N[C@@H]1CC[C@H](CCn2cc(-c3ccc(F)cc3)nn2)O[C@H]1CO,-9
C[C@@H]1CN([C@H](C)CO)C(=O)c2c(c3ccccc3n2C)-c2ccccc2CO[C@@H]1CN(C)S(=O)(=O)c1ccc(C(F)(F)F)cc1,0
CO[C@H]1CN(C)C(=O)c2cc(NC(C)=O)ccc2OC[C@H](C)N(C(=O)c2cccnc2)C[C@H]1C,5
C(=C\c1ccc(C2[C@@H]3CN(Cc4nccs4)C[C@H]2N3)cc1)/c1ccccc1 (stereo not given in full),-32*!
CN(C)C(=O)c1ccc(-c2ccc([C@@H]3[C@H](CO)N4CCCCN(CCC(F)(F)F)C[C@@H]34)cc2)cc1,3
O=C(C[C@@H]1CC[C@@H]2[C@H](COC[C@H](O)CN2Cc2ccccc2F)O1)NC1CCC1,6
COc1ccccc1-c1ccc(C2[C@H]3CNC[C@@H]2N3Cc2ccc(F)cc2)cc1 (stereo not given in full),17
O=C(C1CC1)N1CCCCN2[C@H](CO)[C@H](c3ccc(C#CC4CCCC4)cc3)[C@H]2C1,-1
